Compounds without any hit were thinned out: in the full panel of roughly 83,000, 20% have a hit.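 Cell lines were cultured in 96-well plates, exposed to a single compound concentration, and assessed for percent growth 48 hours later.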 Unmarked numbers belong to inactive results. Calls of active or inactive are those of the source. How the source made its calls: active means growth percent below 10; inactive means the rest.
What was measured:
Assay in all cases: NCI-60 one-dose screen, 48 h (100 = growth as untreated, 0 = no growth, -100 = all killed)
Conditions in all cases: 10 µM unless noted
NCI-H23 lung = test system: NCI-H23 lung
NCI-H226 lung = test system: NCI-H226 lung
NCI-H322M lung = test system: NCI-H322M lung
HOP-62 NSCLC = test system: HOP-62 NSCLC
NCI-H460 lung = test system: NCI-H460 lung
HOP-92 NSCLC = test system: HOP-92 NSCLC
NCI-H522 lung = test system: NCI-H522 lung
A549/ATCC NSCLC = test system: A549/ATCC NSCLC
786-0 renal = test system: 786-0 renal
COLO 205 colon = test system: COLO 205 colon
DU-145 prostate = test system: DU-145 prostate
K-562 leukemia = test system: K-562 leukemia
MALME-3M melanoma = test system: MALME-3M melanoma
MDA-MB-231 breast = test system: MDA-MB-231 breast
RXF 393 renal = test system: RXF 393 renal
SF-268 CNS = test system: SF-268 CNS
SF-295 CNS = test system: SF-295 CNS
SF-539 CNS = test system: SF-539 CNS
UACC-257 melanoma = test system: UACC-257 melanoma
M14 melanoma = test system: M14 melanoma

For `Nc1nc(N)c2c(n1)NC(c1ccc(F)cc1)C1CCc3ccccc3C1=N2` (stereo not given), the growth (NCI-H23 lung) was 51.1%, the growth (NCI-H226 lung) was 53.1% and the growth (NCI-H322M lung) was 67.3%. It also gave a growth (HOP-62 NSCLC) of 74.1%, a growth (NCI-H460 lung) of 26.2% and a growth (HOP-92 NSCLC) of 74.1%. The growth (NCI-H522 lung) was 101%, the growth (A549/ATCC NSCLC) was 58.6% and the growth (786-0 renal) was 60.9%. For the same compound, the growth (COLO 205 colon) was 48.4%, the growth (DU-145 prostate) was 62.1% and the growth (K-562 leukemia) was 21.4%. It also gave a growth (MALME-3M melanoma) of 17.2%, a growth (MDA-MB-231 breast) of 80.8% and a growth (RXF 393 renal) of 83.1%. For the same compound, the growth (SF-268 CNS) was 76.1%, the growth (SF-295 CNS) was 34.2% and the growth (SF-539 CNS) was 56.8%. It also gave a growth (UACC-257 melanoma) of 45.6% and a growth (M14 melanoma) of 62.8%.

In the case of `CC1(C(=O)O)CCC(N)(C(=O)O)C1(C)C` (stereo not given), the growth (NCI-H23 lung) is reported as 113%, the growth (NCI-H226 lung) is reported as 108% and the growth (NCI-H322M lung) is reported as 108%. For the same compound, the growth (HOP-62 NSCLC) was 99.5%, the growth (NCI-H460 lung) was 117% and the growth (HOP-92 NSCLC) was 89.4%. The growth (NCI-H522 lung) was 97.1%, the growth (A549/ATCC NSCLC) was 110% and the growth (786-0 renal) was 109%. It also gave a growth (COLO 205 colon) of 104%, a growth (DU-145 prostate) of 118% and a growth (K-562 leukemia) of 107%. For the same compound, the growth (MALME-3M melanoma) was 113%, the growth (MDA-MB-231 breast) was 108% and the growth (RXF 393 renal) was 126%. For the same compound, the growth (SF-268 CNS) was 112%, the growth (SF-295 CNS) was 97.3% and the growth (SF-539 CNS) was 108%. It also gave a growth (UACC-257 melanoma) of 121% and a growth (M14 melanoma) of 110%.

Work on `O=c1[nH]cnc2c1ccn2C1OC(CO)C(O)C1O` (stereo not given) yielded a growth (NCI-H23 lung) of 81.4%, a growth (NCI-H226 lung) of 75.1% and a growth (NCI-H322M lung) of 64.6%. The growth (HOP-62 NSCLC) was 76.5%, the growth (NCI-H460 lung) was 49.4% and the growth (HOP-92 NSCLC) was 8.49% (active). It also gave a growth (NCI-H522 lung) of 61%, a growth (A549/ATCC NSCLC) of 84.4% and a growth (786-0 renal) of 58.9%. The growth (COLO 205 colon) was 66.8%, the growth (DU-145 prostate) was 18.4% and the growth (K-562 leukemia) was 65.4%. The growth (MALME-3M melanoma) was 81.3%, the growth (MDA-MB-231 breast) was 45.3% and the growth (RXF 393 renal) was 43.1%. For the same compound, the growth (SF-268 CNS) was 76%, the growth (SF-295 CNS) was 69.2% and the growth (SF-539 CNS) was 80.4%. It also gave a growth (UACC-257 melanoma) of 86.2% and a growth (M14 melanoma) of 55.9%.

Work on `CC(C)[C@H]1COC(=O)N1[C@@H]1C(=O)N([C@@H](CCC(=O)N2CCN(C3CCCC3)CC2)C(=O)N[C@@H]2CCCc3ccccc32)[C@@H]1/C=C/c1cccc(Cl)c1` yielded a growth (NCI-H23 lung) of 72.1%, a growth (NCI-H226 lung) of 88.9% and a growth (NCI-H322M lung) of 57.9%. For the same compound, the growth (HOP-62 NSCLC) was 79%, the growth (NCI-H460 lung) was 46.2% and the growth (HOP-92 NSCLC) was 31.4%. It also gave a growth (NCI-H522 lung) of 75.5%, a growth (A549/ATCC NSCLC) of 35.9% and a growth (786-0 renal) of 54.9%. The growth (COLO 205 colon) was 57.7%, the growth (DU-145 prostate) was 65.3% and the growth (K-562 leukemia) was 45.5%. For the same compound, the growth (MALME-3M melanoma) was 82.3%, the growth (MDA-MB-231 breast) was 44.7% and the growth (RXF 393 renal) was 50%. For the same compound, the growth (SF-268 CNS) was 28.5%, the growth (SF-295 CNS) was 54% and the growth (SF-539 CNS) was 68.9%. For the same compound, the growth (UACC-257 melanoma) was 20.5% and the growth (M14 melanoma) was 36.6%.

`COCCCNc1nc(NC(=O)c2cc(Br)cc(C(F)(F)F)c2)cc(-c2cccnc2)n1` showed a growth (NCI-H23 lung) of 103%, a growth (NCI-H226 lung) of 91.8% and a growth (NCI-H322M lung) of 99.9%. It also gave a growth (HOP-62 NSCLC) of 91.8%, a growth (NCI-H460 lung) of 85.7% and a growth (HOP-92 NSCLC) of 57.9%. For the same compound, the growth (NCI-H522 lung) was 83.6%, the growth (A549/ATCC NSCLC) was 82% and the growth (786-0 renal) was 85.8%. The growth (COLO 205 colon) was 96.4%, the growth (DU-145 prostate) was 100% and the growth (K-562 leukemia) was 73.3%. For the same compound, the growth (MALME-3M melanoma) was 99.7%, the growth (MDA-MB-231 breast) was 75.8% and the growth (RXF 393 renal) was 103%. It also gave a growth (SF-268 CNS) of 90.5%, a growth (SF-295 CNS) of 89.2% and a growth (SF-539 CNS) of 94%. For the same compound, the growth (UACC-257 melanoma) was 91% and the growth (M14 melanoma) was 96.5%.

`CSc1nc(N)c(N=Nc2ccc(S(=O)(=O)Nc3nnc(C)s3)cc2)c(=O)[nH]1` gave a growth (NCI-H23 lung) of 107%, a growth (NCI-H226 lung) of 100% and a growth (NCI-H322M lung) of 109%. The growth (HOP-62 NSCLC) was 104%, the growth (NCI-H460 lung) was 106% and the growth (HOP-92 NSCLC) was 108%. The growth (NCI-H522 lung) was 103%, the growth (A549/ATCC NSCLC) was 115% and the growth (786-0 renal) was 114%. For the same compound, the growth (COLO 205 colon) was 96.3%, the growth (DU-145 prostate) was 101% and the growth (K-562 leukemia) was 138%. It also gave a growth (MALME-3M melanoma) of 109%, a growth (MDA-MB-231 breast) of 103% and a growth (RXF 393 renal) of 110%. The growth (SF-268 CNS) was 101%, the growth (SF-295 CNS) was 133% and the growth (SF-539 CNS) was 109%. For the same compound, the growth (UACC-257 melanoma) was 117% and the growth (M14 melanoma) was 101%.

`CCCCCCNC(=O)Nc1ncnc2c1ncn2-c1ccccc1` showed a growth (NCI-H23 lung) of 98%, a growth (NCI-H226 lung) of 93.8% and a growth (NCI-H322M lung) of 94.9%. The growth (HOP-62 NSCLC) was 77.6%, the growth (NCI-H460 lung) was 102% and the growth (HOP-92 NSCLC) was 89.3%. The growth (NCI-H522 lung) was 82.5%, the growth (A549/ATCC NSCLC) was 88% and the growth (786-0 renal) was 85.5%. It also gave a growth (COLO 205 colon) of 88.8%, a growth (DU-145 prostate) of 108% and a growth (K-562 leukemia) of 106%. It also gave a growth (MALME-3M melanoma) of 115%, a growth (MDA-MB-231 breast) of 92.8% and a growth (RXF 393 renal) of 106%. The growth (SF-268 CNS) was 103%, the growth (SF-295 CNS) was 90.1% and the growth (SF-539 CNS) was 94%. The growth (UACC-257 melanoma) was 105% and the growth (M14 melanoma) was 104%.
